Columns and labels:
Conditions in all cases: concentration: 10 µM; 24 h
HCC1569 [1] = assay: cell number relative to DMSO (% of DMSO); higher = more cells (less growth inhibition / toxicity)
How it was run: (§1)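 In 384-well plates holding 800 HCC1569 or TDF cells per well in RPMI with 10% FBS, compounds were tested at 10 µM for 24 h at 37 °C in triplicate. Fixation used 3.7% formaldehyde. Staining used a rabbit anti-H1.0 antibody with an AlexaFluor 647 secondary, plus DAPI. Each value, H1.0 nuclear intensity or cell number, is a median of replicates shown as percent of the plate control, and HCC1569 values were smoothed for positional effects.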

TDF [2] = assay: as above
How it was run: as §1

TDF [3] = assay: H1.0 immunofluorescence intensity relative to DMSO (% of DMSO); higher = stronger H1.0 induction, active = 120 or more
How it was run: as §1

HCC1569 [4] = assay: H1.0 immunofluorescence intensity relative to DMSO (% of DMSO); higher = stronger H1.0 induction, active = 140 or more
How it was run: as §1
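Wherever H1.0 immunofluorescence intensity relative to DMSO is given: TDF is a line of transformed human dermal fibroblasts of mesenchymal origin.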
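Wherever cell number relative to DMSO is given: TDF denotes transformed human dermal fibroblasts of mesenchymal origin.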

With `CC(C)=CCCC(C)=CCCC(C)=CCSCC(=O)O` [Farnesylthoiacetic acid] the cell number (HCC1569 [1]) was 100, the cell number (TDF [2]) was 101 and the H1.0 immunofluorescence intensity (TDF [3]) was 97.7 (inactive). The H1.0 immunofluorescence intensity (HCC1569 [4]) was 96.1 (inactive).

For `COc1ccccc1N1CCN(CC(O)COc2cccc3ccccc23)CC1.Cl.Cl` (configuration not stated) [Naftopidil dihydrochloride], the cell number (HCC1569 [1]) was 101, the cell number (TDF [2]) was 106 and the H1.0 immunofluorescence intensity (TDF [3]) was 101 (inactive). The H1.0 immunofluorescence intensity (HCC1569 [4]) was 101 (inactive).

For `CNC(=O)C1OC(n2cnc3c(NCc4cccc(I)c4)ncnc32)C(O)C1O` (configuration not stated), the cell number (HCC1569 [1]) was 102, the cell number (TDF [2]) was 114 and the H1.0 immunofluorescence intensity (TDF [3]) was 87.4 (inactive). The H1.0 immunofluorescence intensity (HCC1569 [4]) was 82.1 (inactive).

For `COc1ccc(CNC(=O)c2sc3nc(C)cc(C)c3c2N)cc1`, the cell number (HCC1569 [1]) was 100, the cell number (TDF [2]) was 102 and the H1.0 immunofluorescence intensity (TDF [3]) was 97.5 (inactive). For the same compound, the H1.0 immunofluorescence intensity (HCC1569 [4]) was 101 (inactive).

In the case of `Br.COc1ccccc1N1CCN(CCCCN2C(=O)c3ccccc3C2=O)CC1` [NAN-190 hydrobromide], the cell number (HCC1569 [1]) is reported as 104, the cell number (TDF [2]) is reported as 102 and the H1.0 immunofluorescence intensity (TDF [3]) is reported as 90.9 (inactive). For the same compound, the H1.0 immunofluorescence intensity (HCC1569 [4]) was 100 (inactive).

In the case of `CN(CC=CC#CC(C)(C)C)Cc1cccc2ccccc12` [Terbinafine], the cell number (HCC1569 [1]) is reported as 104, the cell number (TDF [2]) is reported as 110 and the H1.0 immunofluorescence intensity (TDF [3]) is reported as 99.6 (inactive). For the same compound, the H1.0 immunofluorescence intensity (HCC1569 [4]) was 104 (inactive).

With `CCN1CCN(C(=O)NC(C(=O)NC2C(=O)N3C(C(=O)O)=C(CSc4nnnn4C)CSC23)c2ccc(O)cc2)C(=O)C1=O` (configuration not stated) [Cefoperazone acid] the cell number (HCC1569 [1]) was 100, the cell number (TDF [2]) was 103 and the H1.0 immunofluorescence intensity (TDF [3]) was 91.9 (inactive). For the same compound, the H1.0 immunofluorescence intensity (HCC1569 [4]) was 102 (inactive).

`C=C1C(=CC=C2CCCC3(C)C2CCC3C(C)CCCC(C)C)CC(O)CC1O` (configuration not stated) [Alfacalcidol] was tested, and the cell number (HCC1569 [1]) was 100, the cell number (TDF [2]) was 101 and the H1.0 immunofluorescence intensity (TDF [3]) was 96.5 (inactive). For the same compound, the H1.0 immunofluorescence intensity (HCC1569 [4]) was 101 (inactive).
